For assay [1], the system named is PRMT1 (protein arginine N-methyltransferase 1). As to the kind of experiment: PRMT1 binders on small-molecule microarrays, primary screen, biochemical, small-molecule microarray, 635 nm fluorescence (AID 1088).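 Also: binding of Prmt1 protein to compounds spotted on small-molecule microarray slides.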 The note with it: small-molecule microarray binding, higher = more signal.
Assay [2] in a line: yeast growth modulation, basal conditions, primary screen, YJM789 clinical isolate, OD600, 24 h (AID 1089).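 Also: growth of clinical yeast isolate S. cerevisiae YJM 789 seeded 1000 cells per well; test concentration not given here.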 The conditions noted are these: S. cerevisiae YJM789 growth, higher = more signal, called active from +8 up or from −8 down.
Assay [3] in a line: fission yeast growth modulation, primary screen, strain 972, OD600, 24 h, no modulator (AID 1090).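 Also: basal condition with compound alone and no growth modifier present; test concentration not given here.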 The conditions noted are these: S. pombe 972 growth, higher = more signal, called active from +8 up or from −8 down.
A short description of assay [4]: S. cerevisiae growth modulation with rapamycin, primary screen, strain BY4716, OD600, 96 h (AID 1091). Also: test concentration not given here. The note with it: higher = more signal, called active from +8 up or from −8 down.
Assay [5] addresses Torsin-1A-interacting protein 2 (Homo sapiens) (UniProt Q8NFQ8). As to the kind of experiment: LULL1 binders on small-molecule microarray, primary screen, cell lysate, human LULL1 lysate, 635/667 nm fluorescence (AID 1092).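 Also: probe is lysate of COS7 cells overexpressing human LULL1; score merges per-feature 667 nm fluorescence with signal-to-noise.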 The conditions noted are these: hLULL1 lysate binding, 635 nm fluorescence, higher = more signal.
Assay [6] in a line: E. coli growth modulation, two-sided OD650, primary screen, E. coli filamentation project, strain DRC41, 24 h (AID 1093).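 Also: MC1000 strain lacking acrAB efflux and sulA so SOS filamentation is blocked; test concentration not given here.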 The conditions noted are these: OD650, 24 h, higher = more signal, called active from +8 up or from −8 down.
Assay [7] is described as follows: small-molecule microarray binders of probe aLefty2, primary screen, biochemical, biotinylated probe, 635/667 nm fluorescence (AID 1094).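 Also: score merges spot fluorescence near 667 nm with spot signal-to-noise ratio.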 The conditions noted are these: higher = more signal.
Assay [8] deals with Noggin (protein binding on small-molecule microarray). As to the kind of experiment: Noggin binders on small-molecule microarray, primary screen, biochemical, 635/667 nm fluorescence (AID 1095).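 Also: score merges 667 nm feature fluorescence with signal to noise over triplicate slides.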 The note with it: 635 nm fluorescence, higher = more signal.
In assay [9] the target is Neurogenic locus notch homolog protein 3 (Homo sapiens) (UniProt Q9UM47). As to the kind of experiment: NOTCH3 binders on small-molecule microarray, primary screen, biochemical, 635/667 nm fluorescence (AID 1096). The conditions noted are these: NOTCH3 binding, 635 nm fluorescence, higher = more signal.
Sequence of Neurogenic locus notch homolog protein 3 (Homo sapiens) (Q9UM47 whole entry, looked up): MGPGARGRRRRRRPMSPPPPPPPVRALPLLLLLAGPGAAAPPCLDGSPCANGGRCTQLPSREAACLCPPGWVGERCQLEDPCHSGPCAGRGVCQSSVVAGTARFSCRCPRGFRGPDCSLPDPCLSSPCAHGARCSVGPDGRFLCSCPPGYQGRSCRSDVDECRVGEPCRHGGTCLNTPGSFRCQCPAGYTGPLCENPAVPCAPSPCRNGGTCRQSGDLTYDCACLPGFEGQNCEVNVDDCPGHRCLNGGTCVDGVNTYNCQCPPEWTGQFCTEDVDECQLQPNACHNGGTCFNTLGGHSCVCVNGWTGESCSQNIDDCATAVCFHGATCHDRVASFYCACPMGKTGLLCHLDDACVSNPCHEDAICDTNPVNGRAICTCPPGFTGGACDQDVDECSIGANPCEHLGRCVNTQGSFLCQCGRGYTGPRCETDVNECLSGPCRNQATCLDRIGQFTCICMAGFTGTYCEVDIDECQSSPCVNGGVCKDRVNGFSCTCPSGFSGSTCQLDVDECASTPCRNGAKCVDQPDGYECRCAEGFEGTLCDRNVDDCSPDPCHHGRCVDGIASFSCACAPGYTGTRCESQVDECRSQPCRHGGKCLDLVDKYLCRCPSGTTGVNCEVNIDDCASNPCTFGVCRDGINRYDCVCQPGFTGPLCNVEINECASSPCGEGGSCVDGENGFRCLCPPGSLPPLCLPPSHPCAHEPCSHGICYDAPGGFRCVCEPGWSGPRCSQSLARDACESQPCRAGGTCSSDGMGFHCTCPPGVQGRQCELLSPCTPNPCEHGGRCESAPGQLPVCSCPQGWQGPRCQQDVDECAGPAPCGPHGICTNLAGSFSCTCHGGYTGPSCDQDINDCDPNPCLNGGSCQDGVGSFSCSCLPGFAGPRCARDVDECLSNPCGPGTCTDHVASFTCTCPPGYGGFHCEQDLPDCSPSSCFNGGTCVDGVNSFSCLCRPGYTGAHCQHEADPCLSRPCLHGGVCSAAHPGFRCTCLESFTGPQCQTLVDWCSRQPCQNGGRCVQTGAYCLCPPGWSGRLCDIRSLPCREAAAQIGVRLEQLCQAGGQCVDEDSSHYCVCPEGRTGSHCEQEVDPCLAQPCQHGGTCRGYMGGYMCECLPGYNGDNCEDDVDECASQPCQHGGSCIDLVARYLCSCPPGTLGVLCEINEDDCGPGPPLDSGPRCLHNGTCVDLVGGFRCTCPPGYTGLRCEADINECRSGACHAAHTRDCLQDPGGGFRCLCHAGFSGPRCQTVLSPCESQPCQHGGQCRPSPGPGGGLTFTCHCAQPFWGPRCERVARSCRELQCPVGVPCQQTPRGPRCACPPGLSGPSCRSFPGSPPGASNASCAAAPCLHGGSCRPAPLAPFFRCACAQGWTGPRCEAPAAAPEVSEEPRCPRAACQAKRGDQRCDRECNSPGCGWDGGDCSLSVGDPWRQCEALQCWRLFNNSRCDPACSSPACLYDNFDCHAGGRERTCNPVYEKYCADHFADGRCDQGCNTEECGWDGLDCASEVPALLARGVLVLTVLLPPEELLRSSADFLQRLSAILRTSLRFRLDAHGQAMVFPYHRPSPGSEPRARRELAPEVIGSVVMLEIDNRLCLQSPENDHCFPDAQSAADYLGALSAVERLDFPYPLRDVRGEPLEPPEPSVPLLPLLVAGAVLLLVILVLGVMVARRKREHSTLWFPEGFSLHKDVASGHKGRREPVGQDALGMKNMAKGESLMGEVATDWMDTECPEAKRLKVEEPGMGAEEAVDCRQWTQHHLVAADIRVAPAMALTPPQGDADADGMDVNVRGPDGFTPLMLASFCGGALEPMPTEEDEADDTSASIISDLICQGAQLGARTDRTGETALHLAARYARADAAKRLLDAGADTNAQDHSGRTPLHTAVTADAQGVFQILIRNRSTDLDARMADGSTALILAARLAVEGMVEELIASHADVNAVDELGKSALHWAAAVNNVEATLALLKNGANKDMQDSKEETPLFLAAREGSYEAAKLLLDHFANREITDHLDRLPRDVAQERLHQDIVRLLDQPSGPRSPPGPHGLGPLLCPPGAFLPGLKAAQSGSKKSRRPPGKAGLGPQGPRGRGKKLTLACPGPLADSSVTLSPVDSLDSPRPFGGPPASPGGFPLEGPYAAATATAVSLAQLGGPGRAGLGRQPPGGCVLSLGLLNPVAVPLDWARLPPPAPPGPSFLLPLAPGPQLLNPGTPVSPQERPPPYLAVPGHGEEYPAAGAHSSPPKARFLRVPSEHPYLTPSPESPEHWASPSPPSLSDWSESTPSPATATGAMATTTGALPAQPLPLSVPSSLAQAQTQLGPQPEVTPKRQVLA
Assay [10] can be described thus: small-molecule microarray binders of probe aEGFR, primary screen, biochemical, biotinylated probe, 635/667 nm fluorescence (AID 1097).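 Also: probe is a biotinylated anti-EGFR antibody binding compounds printed on slides; score combines fluorescence near 667 nm and signal to noise of each spot.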 The note with it: higher = more signal.
The test system of assay [11] is Plasmodium falciparum Sir2 (PF13_0152, Sir2A). As to the kind of experiment: pfSir2 binders on small-molecule microarrays, primary screen, biochemical, small-molecule microarray, 635 nm fluorescence (AID 1098).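 Also: score merges spot fluorescence intensity with its signal-to-noise ratio.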 The conditions noted are these: small-molecule microarray binding, fluorescence 635 nm; higher = more signal.
The nature of assay [12]: small-molecule microarray binders of probe aDKK1, primary screen, biochemical, biotinylated probe, 635/667 nm fluorescence (AID 1099).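 Also: score merges 667nm spot fluorescence with signal to noise across triplicate slides; reference of the scale not given here.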 The conditions noted are these: higher = more signal.
A short description of assay [13]: small-molecule microarray binders of probe aCHRDL2, primary screen, biochemical, biotinylated probe, 635/667 nm fluorescence (AID 1100). The note with it: higher = more signal.
The nature of assay [14]: splicing luciferase reporter signal modulators, primary screen, spliceosome inhibition project, cell-based, HEK293, splice +/- reporter (AID 1101).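 Also: HEK293 cells carrying a splicing-competent luciferase reporter gene; test concentration not given here.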 The conditions noted are these: luminescence, 24 h, higher = more signal, called active from +8 up or from −8 down.
The target in assay [15] is Fibroblast growth factor 10 (Homo sapiens) (UniProt O15520). As to the kind of experiment: FGF10 binders on small-molecule microarrays, primary screen, biochemical, small-molecule microarray, 635 nm fluorescence (AID 1102). The conditions noted are these: FGF10 binding, fluorescence 635 nm, higher = more signal.
Sequence of Fibroblast growth factor 10 (Homo sapiens) (O15520 whole entry, looked up): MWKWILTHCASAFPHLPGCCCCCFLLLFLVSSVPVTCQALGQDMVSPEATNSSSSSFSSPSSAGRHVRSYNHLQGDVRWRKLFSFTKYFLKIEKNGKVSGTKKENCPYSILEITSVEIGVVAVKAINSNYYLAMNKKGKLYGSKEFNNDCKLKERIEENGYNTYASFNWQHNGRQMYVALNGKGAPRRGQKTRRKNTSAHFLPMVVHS
Assay [16] has as its system glycogen synthase kinase-3 (GSK3A per assay name; protocol says GSK3B). The assay can be described thus: GSK3 binders on small-molecule microarrays, primary screen, biochemical, small-molecule microarray, 635 nm fluorescence, GSK3A (AID 1103). Also: the record names both GSK3A and GSK3B. The note with it: small-molecule microarray binding, fluorescence 635 nm; higher = more signal.
Assay [17] deals with Epidermal growth factor receptor (Homo sapiens) (UniProt P00533). The assay can be described thus: EGFR binders on small-molecule microarrays, primary screen, biochemical, small-molecule microarray, 635 nm fluorescence (AID 1104).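 Also: score merges 667 nm emission intensity with spot signal to noise over triplicate slides.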 The note with it: EGFR binding, higher = more signal.
Sequence of Epidermal growth factor receptor (Homo sapiens) (P00533 whole entry, looked up): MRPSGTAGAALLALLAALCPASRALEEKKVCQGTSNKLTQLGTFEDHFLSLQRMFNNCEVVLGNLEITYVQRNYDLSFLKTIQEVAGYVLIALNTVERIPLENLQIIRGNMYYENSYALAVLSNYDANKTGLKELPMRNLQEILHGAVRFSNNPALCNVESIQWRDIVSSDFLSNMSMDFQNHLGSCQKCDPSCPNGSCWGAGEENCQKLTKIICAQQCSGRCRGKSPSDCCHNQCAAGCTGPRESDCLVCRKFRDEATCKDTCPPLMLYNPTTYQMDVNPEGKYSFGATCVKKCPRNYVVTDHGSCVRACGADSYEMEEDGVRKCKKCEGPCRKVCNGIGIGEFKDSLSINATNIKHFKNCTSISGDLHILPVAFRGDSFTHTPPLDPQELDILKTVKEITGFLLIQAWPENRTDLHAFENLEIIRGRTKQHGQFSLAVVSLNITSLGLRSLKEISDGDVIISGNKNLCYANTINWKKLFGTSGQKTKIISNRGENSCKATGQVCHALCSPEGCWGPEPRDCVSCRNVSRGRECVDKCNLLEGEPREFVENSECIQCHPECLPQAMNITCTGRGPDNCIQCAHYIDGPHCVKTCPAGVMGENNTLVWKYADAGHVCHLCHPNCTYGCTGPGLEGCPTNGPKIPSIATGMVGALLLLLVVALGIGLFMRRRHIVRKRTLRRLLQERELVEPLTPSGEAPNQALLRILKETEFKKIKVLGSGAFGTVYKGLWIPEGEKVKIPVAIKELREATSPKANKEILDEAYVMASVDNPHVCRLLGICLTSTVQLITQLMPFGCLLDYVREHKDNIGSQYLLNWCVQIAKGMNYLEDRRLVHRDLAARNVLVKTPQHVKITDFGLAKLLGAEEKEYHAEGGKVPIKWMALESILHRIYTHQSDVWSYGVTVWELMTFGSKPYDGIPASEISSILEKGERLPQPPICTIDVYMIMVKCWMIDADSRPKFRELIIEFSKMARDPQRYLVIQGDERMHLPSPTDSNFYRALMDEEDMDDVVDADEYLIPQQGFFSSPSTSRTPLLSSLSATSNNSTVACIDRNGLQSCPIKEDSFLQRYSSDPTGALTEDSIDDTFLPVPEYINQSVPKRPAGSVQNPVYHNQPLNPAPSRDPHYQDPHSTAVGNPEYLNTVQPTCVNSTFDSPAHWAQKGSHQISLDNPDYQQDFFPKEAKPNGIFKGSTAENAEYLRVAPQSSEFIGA
Assay [18] addresses Follistatin-related protein 3 (Homo sapiens) (UniProt O95633). As to the kind of experiment: FSTL3 binders on small-molecule microarrays, primary screen, biochemical, small-molecule microarray, 635 nm fluorescence (AID 1105).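 Also: score merges emission near 667 nm and signal to noise per printed spot across three slides.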 The note with it: FSTL3 binding, higher = more signal.
Assay [19] deals with Dickkopf-related protein 1 (Homo sapiens) (UniProt O94907). As to the kind of experiment: DKK1 binders on small-molecule microarrays, primary screen, biochemical, small-molecule microarray, 635 nm fluorescence scan (AID 1106).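 Also: score merges emission near 667 nm with signal to noise over three replicate slides.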 The conditions noted are these: DKK1 binding, higher = more signal.
Sequence of Dickkopf-related protein 1 (Homo sapiens) (O94907 whole entry, looked up): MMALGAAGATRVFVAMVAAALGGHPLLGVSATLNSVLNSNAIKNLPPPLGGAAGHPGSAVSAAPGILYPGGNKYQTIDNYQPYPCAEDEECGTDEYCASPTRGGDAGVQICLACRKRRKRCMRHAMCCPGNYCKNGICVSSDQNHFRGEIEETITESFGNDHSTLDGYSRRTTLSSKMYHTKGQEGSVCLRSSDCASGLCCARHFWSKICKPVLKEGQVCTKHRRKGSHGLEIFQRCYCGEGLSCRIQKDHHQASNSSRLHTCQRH
The test system of assay [20] is Inhibin beta A chain (activin A). As to the kind of experiment: INHBA (activin A) binders on microarrays, primary screen, biochemical, small-molecule microarray, 635 nm fluorescence scan (AID 1107).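 Also: mouse activin A protein probed at 4.33 µg/mL on printed slides; score merges bound-protein fluorescence near 667 nm with spot signal-to-noise.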 The conditions noted are these: small-molecule microarray binding, higher = more signal.

Each structure is given as a SMILES string. The source made the active and inactive calls.

Sequence of Torsin-1A-interacting protein 2 (Homo sapiens) (Q8NFQ8 whole entry, looked up): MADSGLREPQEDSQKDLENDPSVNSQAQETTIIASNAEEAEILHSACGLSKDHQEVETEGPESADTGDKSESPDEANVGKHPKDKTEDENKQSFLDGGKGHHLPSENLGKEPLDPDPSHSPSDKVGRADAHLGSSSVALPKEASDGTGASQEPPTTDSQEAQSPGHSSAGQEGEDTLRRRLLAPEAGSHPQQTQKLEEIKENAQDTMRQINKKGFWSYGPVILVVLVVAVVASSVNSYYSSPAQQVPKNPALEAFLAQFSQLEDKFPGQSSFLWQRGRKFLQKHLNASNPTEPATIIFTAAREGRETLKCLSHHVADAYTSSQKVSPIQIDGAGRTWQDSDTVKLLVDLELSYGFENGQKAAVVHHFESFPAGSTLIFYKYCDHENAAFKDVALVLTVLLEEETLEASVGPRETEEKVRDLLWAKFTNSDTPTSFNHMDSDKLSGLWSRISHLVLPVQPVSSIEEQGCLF
Sequence of Follistatin-related protein 3 (Homo sapiens) (O95633 whole entry, looked up): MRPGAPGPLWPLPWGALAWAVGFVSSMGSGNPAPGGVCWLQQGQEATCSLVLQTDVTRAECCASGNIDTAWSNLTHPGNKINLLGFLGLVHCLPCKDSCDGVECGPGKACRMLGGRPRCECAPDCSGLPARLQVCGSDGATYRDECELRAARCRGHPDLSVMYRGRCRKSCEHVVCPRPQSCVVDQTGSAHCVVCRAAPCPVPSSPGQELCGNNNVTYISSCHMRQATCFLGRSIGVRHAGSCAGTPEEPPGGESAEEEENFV

As for `Cn1c(=O)n2n(c1=O)[C@H]1[C@H](O)[C@@H]3O[C@@H]3C(=NOC[C@@H](O)COCc3ccco3)[C@H]1CC2`, the composite z-score in assay [1] was 0.188; in assay [5] it was 0.14; in assay [7], -0.171; in assay [8] it was 0.426; in [9], 0.775; in [10], 0.0574. The composite z-score in assay [11] is 0.608; in assay [12] it was -0.198; in assay [13], -0.505; in assay [15], 0.131; in assay [16], 0.698; in [17], 0.475. Further, the figures for the composite z-score in [18], in [19] and in assay [20] were 0.541, 0.0999 and 0.0409, respectively. The z-score is 0.0859 (inactive) in assay [2]; 0.171 (inactive) in assay [3]; -0.36 (inactive) in [4]; -0.0342 (inactive) in [6]; -0.695 (inactive) in assay [14].

As to `CO[C@@H]1COC(=O)CC=C[C@@H](C)COC(=O)[C@H](COCc2ccccc2)NC(=O)CC=C[C@H]1C`, the composite z-score in [1] is 0.943; in assay [5], -0.914; in assay [7] it was -0.183; in assay [8], 1.71; in [9], -0.551; in [10], -0.0899. The composite z-score was 1.49 in [11]; -0.526 in [12]; -1.31 in assay [13]; 0.285 in assay [15]; 0.19 in assay [16]; 0.912 in [17]. The composite z-score was determined as 1.23 in assay [18], 1.64 in assay [19] and 1.63 in assay [20]. In addition, the z-score in [2] was 0.847 (inactive); in assay [3] it was -0.584 (inactive); in assay [4], 0.736 (inactive); in [6], 0.154 (inactive); in [14] it was -0.912 (inactive).

Regarding `COCCOC(=O)N1C(=O)[C@@]2(c3ccccc31)[C@H](C(N)=O)[C@H]1C(=O)O[C@H](c3ccccc3)[C@H](c3ccccc3)N1[C@@H]2c1ccccc1OCCO`, the composite z-score was determined as 1.53 in assay [1]; 1.84 in assay [5]; 0.16 in [7]; 1.32 in assay [8]; 1.12 in assay [9]; 0.261 in assay [10]. Further, the composite z-score in [11] came to 1.31; in assay [12] it was 0.756; in assay [13], 0.799; in [15], 1.23; in assay [16] it was 0.98; in assay [17] it was 0.483. The composite z-score was 0.584 in assay [18], 0.516 in assay [19] and 0.617 in assay [20]. For the same molecule, the z-score was 0.438 (inactive) in [2]; -0.142 (inactive) in [3]; 3.11 (inactive) in assay [4]; 1.24 (inactive) in [6]; -0.0592 (inactive) in assay [14].

Regarding `COC(=O)CC=C[C@H](C)[C@@H](OCc1ccccc1Br)C(C)C`, the composite z-score in assay [1] was 0.204; in assay [5], -0.117; in assay [7], -0.228; in assay [8] it was 0.168; in [9], -0.0294; in assay [10] it was -0.167. Further, the composite z-score was -0.0201 in assay [11]; -0.371 in assay [12]; -0.397 in [13]; 0.321 in [15]; -0.243 in assay [16]; 0.195 in assay [17]. Moreover, the composite z-score in assay [18] turned out to be 0.285; in assay [19], 0.292; in [20], 0.0114. Moreover, the z-score in assay [2] is -0.0851 (inactive); in assay [3], -0.552 (inactive); in [4], 0.393 (inactive); in assay [6] it was -0.295 (inactive); in assay [14] it was -0.76 (inactive).

These data come from PubChem BioAssay.
